A selection: hits, their analogues and other compounds. The true share with any hit is near 2.8%.
Pol iota inh: qHTS for Inhibitors of Polymerase Iota; DNA polymerase iota (Homo sapiens), Q9UNA4; 1% of 390,000 active; AID 588590, 2011; Potency, µM (titrated, usually from 115 µM), for inactives: at the highest dose activity, negative = inhibition, usual class: inhibitors; Pol iota fluorescent replication assay, 10 min; note: potency is the fitted concentration of half-maximal effect
Target sequence (Q9UNA4 whole entry, looked up): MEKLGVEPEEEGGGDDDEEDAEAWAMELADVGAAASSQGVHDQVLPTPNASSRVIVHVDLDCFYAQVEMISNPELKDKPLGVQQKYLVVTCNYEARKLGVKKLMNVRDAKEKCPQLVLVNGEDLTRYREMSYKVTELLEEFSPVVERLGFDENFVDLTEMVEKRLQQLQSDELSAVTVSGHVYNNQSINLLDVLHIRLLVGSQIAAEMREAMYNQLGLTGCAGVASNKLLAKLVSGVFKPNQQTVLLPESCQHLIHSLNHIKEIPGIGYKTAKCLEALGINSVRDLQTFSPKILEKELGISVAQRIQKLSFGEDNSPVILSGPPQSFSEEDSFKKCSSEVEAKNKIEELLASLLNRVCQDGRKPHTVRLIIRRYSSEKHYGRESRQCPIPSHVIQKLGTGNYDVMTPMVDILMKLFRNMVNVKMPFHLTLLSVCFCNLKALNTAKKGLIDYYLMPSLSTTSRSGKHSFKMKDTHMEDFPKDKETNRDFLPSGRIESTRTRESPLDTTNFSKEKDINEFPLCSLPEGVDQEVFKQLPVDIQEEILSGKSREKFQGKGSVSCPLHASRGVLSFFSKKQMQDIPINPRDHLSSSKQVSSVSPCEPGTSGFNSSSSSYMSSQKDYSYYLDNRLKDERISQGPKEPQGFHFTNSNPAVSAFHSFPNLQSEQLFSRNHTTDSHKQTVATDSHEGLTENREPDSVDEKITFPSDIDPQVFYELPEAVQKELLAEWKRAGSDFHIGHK
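Fluorescent replication assay read twice, at 0 min and 10 min after adding 50 nM (final) substrate. Enzyme (10 nM) and compounds were first incubated 15 min at room temperature; enzyme-free buffer wells were negative controls.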
POLH inh: qHTS for Inhibitors of Polymerase Eta | DNA polymerase eta (Homo sapiens), Q9Y253 | recombinant Pol eta, fluorescent DNA replication assay | Potency, µM (titrated, usually from 114 µM), for the others: at the top dose activity change, negative = inhibition, actives largely listed as inhibitors | 1.2% of 390,000 active | AID 588591, 2011; note: potency is the fitted concentration of half-maximal effect; % is set by controls: 0 for no effect and ±100 for the full control effect
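Fluorescent replication assay: 50 nM final substrate added after a 15 min room-temperature compound preincubation with 10 nM enzyme. Signal taken at 0 min and again at 10 min.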
PI5P4K alpha inh: qHTS for Inhibitors of phosphatidylinositol 5-phosphate 4-kinase (PI5P4K); PI5P4Kalpha enzyme, ADP-Glo luminescence, 60 min; active compounds read low; max response, %; 1.2% of 330,000 active; AID 652105, 2013; active = max response of -50% or lower; inconclusive = between -30% and -50%; inactive = -30% or higher; note: value at the top dose of about 77 µM; % is set by controls: 0 for no effect and ±100 for the full control effect
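qHTS, 1536-well: enzyme/substrate mix, compound by pin tool, 5 microM ATP final; RT 60 min; ADP-Glo reagents 1 (45 min) then 2 (30 min); luminescence.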
Pol beta inh: qHTS Assay for Inhibitors of DNA Polymerase Beta; P06746; Potency, µM (highest dose often 114 µM), for the others: at the top dose activity change, negative = inhibition, usual class: inhibitors; 1.3% of 340,000 active; AID 485314, 2010; Pol beta primer extension/strand displacement, fluorescence kinetic; note: potency is the fitted concentration of half-maximal effect; % is set by controls: 0 for no effect and ±100 for the full control effect
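Preincubation: enzyme (10 nM) with compound, 15 min, RT. Reaction: substrate added to 50 nM final. Reads: 0 and 10 min. Analysis: normalized, Hill fit.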
WRN helicase inh: qHTS for Inhibitors of WRN Helicase; 0.46% of 360,000 active; Potency, µM (doses to about 114 µM), inactives show top-dose activity change, negative = inhibition, usual class: inhibitors; AID 651768, 2012; WRN helicase unwinding, fluorescent forked duplex, kinetic; note: potency is the fitted concentration of half-maximal effect; % is set by controls: 0 for no effect and ±100 for the full control effect; nearly all actives have a fitted effect of over 55% in size
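WRN at 20 nM final was preincubated with compound for 15 min at room temperature; reaction started with 100 nM forked duplex oligonucleotide carrying fluorophore and quencher plus 2 mM ATP (final). Unwinding followed kinetically by red fluorescence (ex 525/em 598 nm).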
POLK inh: qHTS for Inhibitors of Polymerase Kappa; DNA polymerase kappa (Homo sapiens), Q9UBT6; purified Pol kappa, fluorescent DNA synthesis assay, 10 min; Potency, µM (titrated, usually from 107 µM), for the others: top-dose activity, negative = inhibition, hits mostly inhibitors; 0.53% of 400,000 active; AID 588579, 2011; note: potency is the fitted concentration of half-maximal effect; % is set by controls: 0 for no effect and ±100 for the full control effect
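10 nM Pol kappa preincubated 15 min at room temperature with compounds, then reaction started with substrate at 50 nM final. Fluorescence read kinetically at 0 and 10 min; buffer-only wells served as negative control.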
* = called active by the depositor; [ ] = remark or other dose. Unless noted, calls come from the whole dose curve; as a rule, active = well fitted curve in the direction sought with a large enough effect; inconclusive = small, poorly fitted or top-dose-only effect, or another doubt; inactive = no such curve, though single readings can be large; an effect the other way counts as inactive or inconclusive.

How did Cc1ccc(N=Nc2c(=O)[nH]n3c(=O)cc(C)[nH]c23)cc1 do in these assays?
Pol iota inh: inconclusive; POLH inh: -1%; PI5P4K alpha inh: inconclusive; Pol beta inh: 0.89µM*; WRN helicase inh: -15%; POLK inh: -24%

How did O=C(CCc1nc2ccccc2s1)NC1CCOC1=O (stereo unspecified) do in these assays?
Pol iota inh: -19%; POLH inh: -13%; PI5P4K alpha inh: inconclusive; Pol beta inh: inconclusive; WRN helicase inh: -7%; POLK inh: -26%

What do the screens show for `O=C(NC1CCCCC1)C(c1ccc(C(F)(F)F)cc1)n1c(=O)c(-c2ccco2)nc2ccccc21` (stereo unspecified)?
PI5P4K alpha inh: -75*; WRN helicase inh: -8%

What do the screens show for `COCCCNC(=O)CSc1ccsc1[N+](=O)[O-]`?
Pol iota inh: inconclusive; POLH inh: 45µM*; PI5P4K alpha inh: -20; Pol beta inh: -23%; WRN helicase inh: -5%[11.6 µM]; POLK inh: inconclusive

Results for CCN(CC)S(=O)(=O)c1ccc(C(=O)NCC2CCCCC2)cc1 ?
Pol iota inh: -10%; POLH inh: 2%; PI5P4K alpha inh: -7; Pol beta inh: inconclusive; WRN helicase inh: 8%; POLK inh: -4%

What do the screens show for `Oc1cc(NCCN2CCOCC2)cc2cccnc12`?
Pol iota inh: 7.1µM*; POLH inh: -9%; POLK inh: -10%

What do the screens show for `Cn1c(CCNC(=O)c2ccccc2)nc2ccccc21`?
Pol iota inh: 23%; POLH inh: -4%; Pol beta inh: -2%; WRN helicase inh: -6%; POLK inh: 1%[60.1 µM]

What do the screens show for `Cc1ccccc1NC(=O)CN1C(=O)S/C(=C\c2ccc(-c3cccc(C(=O)O)c3C)o2)C1=O`?
Pol iota inh: inconclusive; POLH inh: inconclusive; PI5P4K alpha inh: 2; Pol beta inh: 35µM*; WRN helicase inh: -11%[57.1 µM]; POLK inh: inconclusive

What do the screens show for `Cc1cc(C)cc(N=Cc2ccc([N+](=O)[O-])s2)c1`?
Pol iota inh: 79µM*; POLH inh: 32µM*; PI5P4K alpha inh: -4; Pol beta inh: inconclusive; WRN helicase inh: -2%[11.6 µM]; POLK inh: -19%

How did COc1cccc(NC(=O)CN(C)C(=O)CCc2nc3sc4c(c3c(=O)[nH]2)CCCC4)c1 do in these assays?
Pol iota inh: 28µM*; POLH inh: 22µM*; PI5P4K alpha inh: inconclusive; Pol beta inh: 35µM*; WRN helicase inh: inconclusive; POLK inh: -24%

Results for Cc1ccc(-n2sc3ccccc3c2=O)cc1S(=O)(=O)N1CCCCC1 ?
Pol iota inh: inconclusive; POLH inh: -4%; PI5P4K alpha inh: -111*; Pol beta inh: -25%; WRN helicase inh: -3%; POLK inh: 2%

How did Cc1ccc(-c2ccc(/C=N/NC(=S)Nc3ccccc3)o2)cc1[N+](=O)[O-] do in these assays?
Pol iota inh: 32%[58.9 µM]; POLH inh: -1%; Pol beta inh: 18%; WRN helicase inh: -11%; POLK inh: -9%

How did O=c1c(-c2nn[nH]n2)coc2ccc(Cl)cc12 do in these assays?
Pol iota inh: 58%; POLH inh: 3%; PI5P4K alpha inh: -29; Pol beta inh: -27%; WRN helicase inh: inconclusive; POLK inh: -8%

How did COc1ccccc1-c1cn[nH]c(=S)n1 do in these assays?
Pol iota inh: 1%; POLH inh: 6%; PI5P4K alpha inh: -70*; Pol beta inh: -4%; WRN helicase inh: -1%; POLK inh: 4%

How did O=C(NCc1ccccc1)c1cc(C2COCCN2S(=O)(=O)c2cccs2)on1 (stereo unspecified) do in these assays?
PI5P4K alpha inh: 3; WRN helicase inh: -5%

Results for COc1ccccc1-c1nc2c(c(SCC(=O)Nc3ccccc3F)n1)Cc1c(CO)cnc(C)c1O2 ?
Pol iota inh: 4%; POLH inh: -1%; Pol beta inh: 79µM*; POLK inh: -10%

What do the screens show for `CC1(C)CC2(CC(c3ccccc3F)c3ccc(O)c(O)c3O2)NC(=S)N1` (stereo unspecified)?
Pol iota inh: 5%; POLH inh: -9%; PI5P4K alpha inh: -56*; Pol beta inh: inconclusive; WRN helicase inh: -11%; POLK inh: -11%

What do the screens show for `COc1cc(C(=O)Nc2nc3ccc(S(C)(=O)=O)cc3s2)cc(OC)c1C`?
Pol iota inh: 38%; POLH inh: 4%; PI5P4K alpha inh: -12; Pol beta inh: -9%; WRN helicase inh: 6%; POLK inh: -6%

Results for O=C(O)c1ccc2c(c1)S(=O)(=O)c1cc(N3CCN(c4cnccn4)CC3)ccc1C2=O ?
POLH inh: inconclusive; PI5P4K alpha inh: -67*; WRN helicase inh: -12%

Results for CCc1nn(CC(=O)NCCc2ccc(OC)cc2OC)c(=O)c2cc3sccc3n12 ?
Pol iota inh: 4%; POLH inh: -14%; Pol beta inh: -1%; POLK inh: -7%

What do the screens show for `CCN1C(=O)/C(=C\c2ccc(-c3cccc(C(=O)OC)c3)o2)SC1=Nc1ccc(C(=O)O)cc1`?
Pol beta inh: -22%

Results for O=c1c(=O)n(-c2cccc(Cl)c2)ccn1Cc1cccc(F)c1 ?
Pol iota inh: 9%; POLH inh: -13%; Pol beta inh: 32µM*; POLK inh: -25%

What do the screens show for `COCCn1c(=O)c(-c2ccc(Cl)cc2)nc2cnc(OC)nc21`?
POLK inh: -4%[60.1 µM]

What do the screens show for `O=C(/C=C/c1ccco1)OCc1nnc(-c2ccccc2)o1`?
Pol iota inh: 79µM*; POLH inh: 24%; PI5P4K alpha inh: -26; Pol beta inh: 22µM*; WRN helicase inh: -18%; POLK inh: -34%
